Assay outcomes from PubChem.
Only some compounds are listed: those with a hit (about 2.4% of all), similar ones and a draw of the others.
D2 antag: HTS Assay for Allosteric Antagonists of the Human D2 Dopamine Receptor: Primary Screen for Antagonists | D(2) dopamine receptor (Homo sapiens), P14416 | HEK293 TREx D2 cells, calcium flux, dopamine EC80 | inhibition, % at 10 µM | 2% of 340,000 active; in the data active = inhibition above about 30%; inactive = below that, where a call was filed; note: 0% is about no effect
Target sequence (P14416 whole entry, looked up): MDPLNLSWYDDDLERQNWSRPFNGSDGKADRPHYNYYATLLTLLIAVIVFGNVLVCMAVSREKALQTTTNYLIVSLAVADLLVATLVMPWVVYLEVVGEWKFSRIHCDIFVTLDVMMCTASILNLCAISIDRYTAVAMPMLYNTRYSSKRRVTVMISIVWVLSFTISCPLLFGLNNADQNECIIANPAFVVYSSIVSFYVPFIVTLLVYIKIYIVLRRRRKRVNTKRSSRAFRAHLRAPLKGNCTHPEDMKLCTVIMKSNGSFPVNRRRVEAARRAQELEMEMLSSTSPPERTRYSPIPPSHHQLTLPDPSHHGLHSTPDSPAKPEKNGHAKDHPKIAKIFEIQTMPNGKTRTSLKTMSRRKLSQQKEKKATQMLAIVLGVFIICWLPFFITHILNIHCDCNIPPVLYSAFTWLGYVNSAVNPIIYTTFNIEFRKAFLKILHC
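Calcium flux kinetic readout in an inducible HEK293 TREx D2 line plated overnight at 30 C. After 180 s compound exposure, an EC80 dopamine challenge follows with another 180 s kinetic read to detect antagonism.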
D2 PAM-1: HTS Assay for Positive Allosteric Modulators of the Human D2 Dopamine Receptor: Primary Screen for Potentiators. AID 485347, 2010. 0.34% of 340,000 active. HEK293 T-REx D2, calcium flux, EC20 dopamine potentiation. D(2) dopamine receptor (Homo sapiens), P14416. potentiation, % at 10 µM;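 active = potentiation over 3 SD above the plate norm, cut at about 30% in these data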; note: 0% is about no effect
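Cells plated with tetracycline inducer and held overnight at 30 C; calcium dye loaded 30–90 min at room temperature; baseline taken, compound added and read 180 s; EC20 dopamine then added and read 180 s.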
D2 ag-1: Beta-Arrestin HTS for Positive Allosteric Modulators of the Human D2 Dopamine Receptor: Agonists | 0.084% of 360,000 active | DiscoveRx PathHunter D2 beta-arrestin, luminescence, 90 min; 100% = 57 uM dopamine signal | activation, % (no concentration beside the values) | AID 624465, 2012 | D(2) dopamine receptor (Homo sapiens), P14416; in the data active = activation above about 40%; inconclusive = between about 15% and that limit
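DiscoveRx PathHunter D2 beta-arrestin cells (2,100/well) attached overnight, then compound-stimulated 90 min at 37 C in HBSS/10 mM HEPES/0.1% Tween-20 buffer; beta-galactosidase complementation read by luminescence after 1 h at ambient temperature. Dopamine 57 uM final (EC100) as control.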
D2 ag-2: HTS Assay for Allosteric Agonists of the Human D2 Dopamine Receptor: Primary Screen for Agonists; D(2) dopamine receptor (Homo sapiens), P14416; HEK293 T-REx D2 cells, calcium flux agonist mode; activation, % at 2 µM; 0.53% of 340,000 active; AID 485358, 2010;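 active = activation over 3 SD above normal in the single-dose calcium agonist read, cut at about 30% in these data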; note: 0% is about no effect
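Agonism scored from kinetic calcium signal (1 read/sec, 180 s) following compound pin transfer, after a 10 s baseline. Cells: HEK293 Trex line expressing inducible D2 receptor coupled to calcium, dye-loaded after overnight culture at 30 C.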
D2 PAM-2: Beta-Arrestin HTS for Positive Allosteric Modulators of the Human D2 Dopamine Receptor: Potentiators; D(2) dopamine receptor (Homo sapiens), P14416; potentiation, % (test concentration not listed); DiscoveRx D2 beta-arrestin cells, luminescence, 90 min; 100% = 57 uM dopamine signal; 0.23% of 360,000 active; AID 624464, 2012; in the data active = potentiation above about 50%; inconclusive = mostly about 30% to 49%
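PathHunter D2 cells, attached overnight at 37 deg C, received compound in DMSO plus dopamine at EC20 (50 nM final) for 90 min at 37 deg C. Beta-arrestin recruitment was read as luminescence after 1 h with detection reagent at ambient temperature.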
Numbers without * were called inactive; ? = inconclusive; . = no result shown.

SMILES	D2 antag	D2 PAM-1	D2 ag-1	D2 ag-2	D2 PAM-2
COc1ccc(C(=O)NNC(=O)c2ccc(C(C)(C)C)cc2)cc1	5.3	.	4.9	0.1	6.7
Cc1ccc(C(=O)Nc2cccc3[nH]c(C(F)(F)F)nc23)cc1	33.6*	2.0	3.4	0.6	-8.6
Clc1ccccc1OCc1nnc(-c2ccccc2Br)o1	36.2*	-1.9	-1.5	-1.0	-16.5
CC(C)c1nn2c(=O)cc(COC(=O)c3ccccc3NC(=O)c3cccs3)nc2s1	.	-2.5	.	.	.
CC(C)(C)OC(=O)N1CCC(CNC(=O)c2ccc(F)cc2F)CC1	-2.9	2.0	3.3	-0.2	0.3
COc1ccc(NC(=O)CSc2nc3c(cc2C#N)CN(C)CC3)cc1	19.0	-21.0	-1.9	-0.2	-18.2
CCCc1c(C)c2ccc(O)c(CN3CCN(c4ccc(F)cc4)CC3)c2oc1=O	.	-9.9	.	-0.7	.
O=[N+]([O-])c1cccc(NC(=S)NCCc2ccccc2)c1	79.7*	6.9	-6.5	-1.1	-31.9
CCOC(=O)N1CCN(C(=O)Nc2ccccc2)CC1	30.7*	-1.6	-2.0	0.1	-3.3
c1ccc(Nc2ccccc2Nc2ccccn2)nc1	33.7*	26.7	-1.2	0.2	-10.1
CC(NC(=O)c1ccccc1Cl)c1nnc(SCC(=O)Nc2ccc(C(=O)O)cc2)n1C (configuration not stated)	30.5*	-2.2	0.2	-0.8	-3.4
O=C(NC(=S)NC1CCN(Cc2ccccc2)CC1)c1ccc(F)cc1	7.0	18.5	-6.1	2.6	-19.7
CCc1ccc(NC(=O)CCc2c(C)n(C)c3cc(-c4ccccc4C)nn3c2=O)cc1	.	7.5	.	-0.3	.
COc1cc(OC)c(N(C)C(=O)CSc2c3c(nc4ccc(Cl)cc24)CCCC3)cc1Cl	.	8.5	.	-0.6	.
Cc1c(C(=O)NC2CCN(Cc3ccccc3)C2)oc2ccc(Br)cc12 (configuration not stated)	37.7*	-24.7	2.4	-0.9	-20.0
CC(NC(=O)C1CCCN1C(=O)OC(C)(C)C)C(=O)OCc1ccccc1 (configuration not stated)	.	.	-5.2	.	0.5
CCc1ccc(C2CC(c3ccccc3)n3ncnc3N2)cc1 (configuration not stated)	42.1*	-0.1	3.0	2.2	-2.7
CC(C)OC(=O)CSc1nnc2c3ccccc3n(C)c2n1	37.2*	6.7	-2.9	-1.5	-0.8
COc1ccccc1CN1CCN(Cc2ccc3ccccc3c2)CC1	67.7*	-28.5	-8.1	1.1	-9.9
CCOC(=O)N1CCN(CC(O)COc2ccccc2C(C)CC)CC1 (configuration not stated)	32.4*	-2.7	1.1	-0.2	-7.3
N#CC1=C(N)Nc2ncnn2C1c1ccccc1 (configuration not stated)	0.6	3.3	.	0.3	.
Cc1cc2nc(-c3cccc(NC(=O)COc4ccc(C(C)C)cc4)c3)oc2cc1C	.	2.4	.	-0.6	.
Cn1cc(CNCCCn2ncc3ccccc32)c(-c2ccccc2F)n1	37.2*	-20.3	-3.8	1.0	-27.1
Cc1cc(/C=C2\SC(=Nc3ccc(F)cc3)NC2=O)c(C)n1-c1ccc(S(N)(=O)=O)cc1	38.4*	-0.4	-1.7	2.1	-6.4
Cc1ccc(-c2nc(-c3cc4cccc(OCc5cccc(F)c5)c4oc3=O)no2)cc1	.	-4.4	.	0.4	.
SMILES	D2 antag	D2 PAM-1	D2 ag-1	D2 ag-2	D2 PAM-2
CCn1nc(C)c2c(-c3ccccc3)cc(=O)n(C(C)C(=O)NCCc3ccccc3)c21 (configuration not stated)	.	-0.6	.	1.7	.
Cc1ccc(Nc2nc(C(N)=O)c(NC(=O)c3ccccc3Br)s2)cc1	.	-2.5	.	.	.
CC1CCCN(CCCCOc2cccc(Br)c2)C1 (configuration not stated)	75.0*	-20.2	0.1	0.2	-32.3
FC(F)(F)c1ccccc1NC(=S)NC1CCN(Cc2ccccc2)CC1	115.4*	-26.4	-2.6	1.1	-33.7
c1ccc(-c2ccccc2OCCCN2CCCCC2)cc1	43.1*	-29.9	-1.5	-0.5	-31.1
COc1ccc(NC(=O)CCCN2C(=O)C3C4C=CC(C4)C3C2=O)c(OC)c1 (configuration not stated)	35.3*	16.9	-2.0	-0.2	5.2
CCc1ccc(N=c2c([N+](=O)[O-])nn(-c3ccc4c(c3)OCCO4)n2O)cc1	18.4	2.2	10.7	-0.5	?
Cn1nc(C(F)(F)F)c2cc(C(=O)Nc3ccc(Cl)cc3)sc21	64.4*	-25.0	1.9	1.3	-36.6
COc1ccc(NS(=O)(=O)c2ccc(C)c(NC(=O)NC3CCCCC3)c2)cc1	33.5*	-21.1	4.0	-0.9	-16.4
Cc1cccc(CSc2nc3ccccc3c(=O)n2C)c1	34.9*	-8.7	-2.7	-0.4	-1.4
N/C(=N\OC(=O)c1ccc(Cl)cc1[N+](=O)[O-])c1ccccn1	0.5	9.1	62.6*	-0.1	6.8
CC(C)Cn1c(N)c(C(=O)CSc2ccc3c(c2)OCCO3)c(=O)n(C)c1=O	-8.2	32.9*	3.4	-0.5	-4.9
CCN(CC)c1ccc2cc(C(=O)NCc3ccc(F)cc3)c(=N)oc2c1	2.3	-8.7	.	46.2*	.
CCc1ccccc1N(C)S(=O)(=O)c1ccc2c(c1)C(C)(C)C(=O)N2C	.	-3.1	.	-1.3	.
Cc1ccc(C(=O)c2coc3c2C(=O)C(=O)c2ccccc2-3)cc1	-2.6	7.1	?	-1.2	63.7*
CCC(=O)Nc1ccc2c(c1)nc(CCN1CCCCC1)n2C	-2.8	-1.9	-7.1	0.6	-16.7
O=C(NCCN1C(=O)S/C(=C\c2cccnc2)C1=O)c1ccc([N+](=O)[O-])s1	33.2*	-0.7	2.5	-0.9	18.6
CCn1c(=O)c2ccccc2n(CC(=O)NC2CCCCC2)c1=O	41.7*	-1.0	0.2	0.6	0.2
